Structures are written as SMILES. Out of some 290,000 compounds screened, about 160 (0.055%) were called active. No stated cut-off is given here; in the data, active means inhibition above about 50%; inactive means the rest. Only a selection was taken, and actives are over-represented in it overall.

The target in this experiment is Tyrosine-protein phosphatase non-receptor type 22 (Homo sapiens) (UniProt Q9Y2R2). Description: inhibitors of LYP phosphatase, biochemical, fluorescence intensity, uHTS (AID 1779).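 Further: plate controls were vehicle with enzyme for no effect and no enzyme for full effect.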 Conditions: recombinant LYP phosphatase, at 11.5 µM, active compounds read high.
Sequence of Tyrosine-protein phosphatase non-receptor type 22 (Homo sapiens) (Q9Y2R2 whole entry, looked up): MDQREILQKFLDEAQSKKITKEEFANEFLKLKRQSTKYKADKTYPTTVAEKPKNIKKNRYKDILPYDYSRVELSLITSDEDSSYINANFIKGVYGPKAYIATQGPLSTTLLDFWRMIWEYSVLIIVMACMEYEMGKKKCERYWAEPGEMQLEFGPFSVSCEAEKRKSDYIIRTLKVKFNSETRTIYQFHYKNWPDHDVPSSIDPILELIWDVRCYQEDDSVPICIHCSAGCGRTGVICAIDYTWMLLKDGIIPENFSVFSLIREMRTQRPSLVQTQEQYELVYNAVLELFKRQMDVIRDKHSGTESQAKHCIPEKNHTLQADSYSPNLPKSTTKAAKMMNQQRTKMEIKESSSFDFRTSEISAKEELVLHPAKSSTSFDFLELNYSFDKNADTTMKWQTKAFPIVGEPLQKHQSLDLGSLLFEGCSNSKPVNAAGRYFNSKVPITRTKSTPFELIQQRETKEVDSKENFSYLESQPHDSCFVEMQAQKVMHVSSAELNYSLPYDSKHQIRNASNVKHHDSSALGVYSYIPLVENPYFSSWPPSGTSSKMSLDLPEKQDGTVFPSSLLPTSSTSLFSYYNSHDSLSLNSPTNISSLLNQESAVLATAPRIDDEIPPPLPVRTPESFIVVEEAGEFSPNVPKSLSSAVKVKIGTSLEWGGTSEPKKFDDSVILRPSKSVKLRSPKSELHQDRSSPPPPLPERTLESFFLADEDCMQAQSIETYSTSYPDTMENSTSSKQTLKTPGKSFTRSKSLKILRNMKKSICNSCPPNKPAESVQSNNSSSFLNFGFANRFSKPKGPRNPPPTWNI
In the case of `CCOc1cc(N2CCOCC2)c(OCC)cc1NC(=O)c1c(-c2ccccc2Cl)noc1C`, the inhibition was 2.6% (inactive).

`c1ccn(-c2ccc(-c3ccn[nH]3)cc2)c1`: the inhibition is -5.9% (inactive). Turning to `COc1ccc(-c2cc(C)no2)cc1S(=O)(=O)N1CCN(c2ccccn2)CC1`, the inhibition is -10.6% (inactive). The result for `CC(=O)CCS(=O)(=O)c1ccc(NC(C)=O)cc1` reads -5.5% (inactive); that for `COCCn1c(=N)c(S(=O)(=O)c2ccc(F)cc2)cc2c(=O)n3ccccc3nc21`, -34.1% (inactive).

Turning to `Nc1ccc2nc3c(=O)n(C4CCCCC4)c(=O)[nH]c3nc2c1`, the inhibition is 4.7% (inactive). With `COc1ccc(Cl)cc1NC(=S)N1CCCC1`, the inhibition was -2% (inactive). As to `CCOC(=O)C1CCN(S(=O)(=O)c2cc(Cl)c(C)cc2OC)CC1`, the inhibition was 0% (inactive).

On to `COc1ccc(OCC(=O)Nc2ccccc2OC(F)F)cc1`, for which the inhibition is -1.4% (inactive). For `CCOc1ccc(Nc2nc(N)c([N+](=O)[O-])c(N3CCN(CC)CC3)n2)cc1` the value was -3.7% (inactive). With `NC(=O)c1nc(-c2cccs2)nc2c1[nH]c(=O)n2-c1ccc(F)cc1`, the inhibition is -3.8% (inactive). The result for `CCOC(=O)CSc1nc2ccccc2c(=O)n1CC` reads 1.2% (inactive); that for `COc1ccc(NC(=O)CS(=O)CC(=O)NCC2OCCc3ccccc32)cc1` (configuration not stated), -5.2% (inactive); that for `CC(=O)NCCc1cc2ccc(C)c(C)c2[nH]c1=O`, 0.4% (inactive). For `Cc1cccc(C)c1NC(=O)Cn1c(=O)n(CCCC(=O)NC2CCN(Cc3ccccc3)CC2)c(=O)c2ccccc21` the value was -5.3% (inactive); for `CCCNS(=O)(=O)c1ccc(NC(=O)c2cccnc2)cc1`, -7.3% (inactive); for `COc1cc2c(cc1OC)C(C(=O)N1CCCCC1)C(c1ccccc1F)N(C)C2=O` (configuration not stated), 64.6% (active). As for `CCOc1ccc(N(CC(=O)NC(C)C)C(=O)CCC(=O)Nc2ccccn2)cc1`, the inhibition was 2.9% (inactive).

Consider `COc1ccccc1CNC(=O)c1cc2sccc2n1C`, for which the inhibition was -5.5% (inactive). Turning to `Cc1[nH]c2ccccc2c1N=Nc1c(C)n(C)n(-c2ccccc2)c1=O`, the inhibition is 94.5% (active).

As to `CO/C([O-])=N/c1c[n+](-c2ccc(Cl)cc2)no1`, the inhibition is -3.1% (inactive). For `O=C1CC(c2ccccc2)CN1C(=O)c1cccnc1` (configuration not stated) the value was -10.4% (inactive); for `Cc1ccc2nsnc2c1NC(=O)CCl`, -1.6% (inactive); for `CCC1=C(OC(=O)N(CC)CC)N2C(=O)OC(=NCC3CC3)[C@]2(C)[C@H]2C1=CC[C@H]1C(=O)NC(=O)[C@H]12`, -0.8% (inactive). For `CCCCCOc1ccc(Cl)cc1CN1CCOCC1` the value was -8.9% (inactive); for `COc1cccc(OC)c1C(=O)Nc1cccc(-c2ccc3nncn3n2)c1`, -6.9% (inactive); for `Cc1cccc(OCC(=O)Nc2nnn(C)n2)c1C`, -6.4% (inactive). With `O=C(COc1ccc(S(=O)(=O)N2CCOCC2)cc1Cl)NCC1CCCO1` (configuration not stated), the inhibition is -12% (inactive). Consider `Cc1cc(NC(=O)c2cc(-c3ccc(C)s3)nc3ccccc23)no1`, for which the inhibition is -4.3% (inactive).

`O=C(N=C1c2ccccc2CN1c1cccc(Cl)c1)c1cccnc1`: the inhibition was -6.2% (inactive).

As to `O=S(=O)(/C=C/c1ccccc1)NC1CCCCCCC1`, the inhibition is -7.9% (inactive).

With `COc1ccc(C(=O)N2CCN(C(=O)c3ccncc3)CC2)cc1`, the inhibition was -9.1% (inactive). For `C=CCc1ccc(OC)c(OC)c1` the value was -8.6% (inactive). The result for `CSc1nc(-c2ccc(Cl)cc2)nn1C(=O)c1ccco1` reads 77.2% (active); that for `COc1ccc(Cl)cc1-c1nc(N)nc(NC2CCCCC2)n1`, 58.1% (active). For `NC(=O)CC(NC(=O)Cc1ccc(Br)cc1)c1ccc(NC2CCC2)c([N+](=O)[O-])c1` (configuration not stated) the value was -1.3% (inactive); for `C=CCN(CC=C)C(=S)NC(=O)/C=C/c1ccc(OC)cc1`, 8.3% (inactive); for `Cc1nn(C)c(C(=O)N/N=C/c2cccnc2)c1Cl`, -2.8% (inactive). In the case of `C=CCC(C(=O)OC)(C(=O)OC)c1ccccc1[N+](=O)[O-]`, the inhibition is -9.5% (inactive).

Turning to `CN(C)S(=O)(=O)N1CCN(S(=O)(=O)c2ccc3ccccc3c2)CC1`, the inhibition is 71.6% (active). For `CS(=O)(=O)c1ccc(Cl)c(S(=O)(=O)NCc2ccccc2)c1` the value was -8.1% (inactive); for `CCN1C(=O)C(CC(=O)Nc2ccc(OC)cc2)N(CCN2CCOCC2)C1=S` (configuration not stated), -9.2% (inactive); for `c1ccc(-c2nc(-c3ccccn3)nc(-c3ccccn3)n2)nc1`, -4% (inactive). For `CCOc1ccc(Cl)cc1/C=N/NC(=O)c1ccccc1` the value was -4.5% (inactive); for `COc1ccc(N(CC(=O)NC(C)C)C(=O)CCC(=O)Nc2ccccn2)cc1`, 67.8% (active); for `O=C(Nc1ccc2c(c1)OCO2)c1ccccc1SCC(=O)N1CCCC1`, 0.1% (inactive). On to `N#C/C(=C\c1ccc(OCc2ccc(Br)cc2)cc1)C(=O)Nc1cccc(C(=O)O)c1`, for which the inhibition is 93.4% (active).

As for `CC[C@H](C)[C@H](NC(N)=O)C(=O)OCC(=O)NCc1ccc(Cl)cc1`, the inhibition was -4.9% (inactive). For `Cc1ccc(C(=O)c2no[n+]([O-])c2C(=O)c2ccc(C)cc2)cc1` the value was -5.8% (inactive); for `COc1ccccc1N1CCN(C(=O)C2CCN(C(=O)c3ccccc3Cl)CC2)CC1`, 69.4% (active); for `COc1cc(/C=C2\SC(=O)N(Cc3ccc(F)cc3)C2=O)cc([N+](=O)[O-])c1O`, 0.7% (inactive). With `Cc1cccn2c(=O)c3cc(C(=O)NC4CCCCC4)c(=N)n(CCN4CCOCC4)c3nc12`, the inhibition was -35.6% (inactive). The result for `O=C(Cc1cccs1)N1CCN(c2ccc(F)cc2)CC1` reads -8.1% (inactive); that for `CCOC(=O)c1cnc2c(C)c(C)ccc2c1NCCN1CCOCC1`, -7.3% (inactive); that for `COc1ccc(S(=O)(=O)N2CCCCCC2)cc1C(=O)OCc1c(C)noc1C`, 50.5% (active). For `CCC(=O)Nc1ccc(/C(C)=N/NC(=O)c2c(-c3ccccc3Cl)noc2C)cc1` the value was -2.5% (inactive). The result for `CC(=O)c1ccc2noc(-c3cccc(C)c3)c2c1` reads 8.5% (inactive). As to `O=C(Cc1ccc([N+](=O)[O-])cc1)N1CCN(c2ccc([N+](=O)[O-])cc2)CC1`, the inhibition is -5.9% (inactive). For the compound `O=C(NC(=S)Nc1ccc(S(=O)(=O)Nc2nccs2)cc1)C1CC1`, the inhibition is 1% (inactive). For `NN1C(=O)/C(=C2/Sc3ccccc3N2CCCS(=O)(=O)O)SC1=S` the value was -6.6% (inactive). The result for `O=C1C2C(C(=O)N1/N=C/c1ccc([N+](=O)[O-])o1)C1C=CC2C12CC2` (configuration not stated) reads -11.3% (inactive). With `O=C(CC1C(=O)N(Cc2ccccc2)C(=S)N1CCN1CCOCC1)Nc1ccc(F)cc1` (configuration not stated), the inhibition was 74.9% (active). On to `CCCCc1nc(S(=O)(=O)c2ccc(Cl)cc2)c(N2CCOCC2)o1`, for which the inhibition is -7.7% (inactive). For the compound `Cc1ccc(-n2cc(CN3CCN(C(=O)c4ncn[nH]4)CC3)c(-c3ccc(F)cc3)n2)cc1`, the inhibition was -3.9% (inactive). For `CCOC(=O)C1=NN(C(=O)c2cccc(Br)c2)C(O)(C(C)(C)C)C1` (configuration not stated), the inhibition is -3.2% (inactive).

As to `COc1cc2c(cc1OC)-c1nnc(-c3ccco3)n1C1(CCCC1)C2`, the inhibition is -4.3% (inactive). The result for `O=C(O)C1CCC(N2C(=O)c3cccc([N+](=O)[O-])c3C2=O)CC1` (configuration not stated) reads -7.1% (inactive); that for `CC1Sc2ccc(S(=O)(=O)CCC(=O)NC3CCCC(C)C3C)cc2NC1=O` (configuration not stated), -6.7% (inactive). In the case of `CC(=O)c1ccc(N2CCN(C(=O)CCN3C(=S)NC(C)(C)CC3C)CC2)cc1` (configuration not stated), the inhibition is 1% (inactive). For `Cc1ccc(N2CCN(CCCCN3C(=O)C4CCCN4C3=O)CC2)cc1` (configuration not stated) the value was 62.7% (active). For `CCN(CCCNC(=O)COc1cc(=O)n(CC)c2ccccc12)Cc1ccccc1` the value was 6.1% (inactive); for `Cc1nc2ccccc2cc1C(=O)NCc1ccco1`, 1.1% (inactive); for `O=C(c1cccs1)N1CCCC1`, -12% (inactive). The result for `NS(=O)(=O)c1cc(C(=O)OCC(=O)N2CCOCC2)ccc1Cl` reads -4% (inactive).

For `O=S(=O)(CCc1ccncc1)C1Cc2cccc3cccc1c23` (configuration not stated), the inhibition was -6.1% (inactive). For the compound `COc1cc(/C=C2\SC(=O)N(Cc3ccc(Cl)cc3)C2=O)cc([N+](=O)[O-])c1O`, the inhibition is 33% (inactive). As for `COc1cc(/C=C2\SC(=O)N(c3ccc(Cl)cc3)C2=O)cc([N+](=O)[O-])c1O`, the inhibition was 91.6% (active). The result for `COc1ccc(C2=NN(C(=O)CCC(=O)O)C(c3ccc(OC)c(OC)c3)C2)cc1` (configuration not stated) reads -7.5% (inactive). On to `CC(C)CCNC(=O)c1ccc2c(SCC(=O)O)c3c(nc2c1)CCC3`, for which the inhibition is -1.8% (inactive). The result for `CCn1c(N)nc2c1c(=O)n(C)c(=O)n2C` reads 0.4% (inactive). The result for `COc1cc(/C=C2\SC(=O)N(c3cccc(Cl)c3)C2=O)cc([N+](=O)[O-])c1O` reads 92.2% (active).

Turning to `CCOC(=O)NC(=O)C(=CNc1ccc(C)cc1)C(=O)NC(=O)OCC`, the inhibition is 57.4% (active). For the compound `CC(=O)N(CC(=O)O)c1ccccc1`, the inhibition was -0.7% (inactive). The result for `CC(=O)N1CCN(c2ccc(NC(=O)c3ccc(OCc4ccccc4)cc3)cc2)CC1` reads -3.8% (inactive); that for `COc1ccc(C2CC(c3cccs3)=NN2C(=O)CSc2nncn2C)cc1OC` (configuration not stated), 7.7% (inactive). The result for `CC(C)n1c(C(=O)OCC(=O)NCc2ccc3c(c2)OCO3)cc2occc21` reads 59.5% (active); that for `CC1CCN(C(=O)Cn2c(SCC(=O)Nc3nccs3)nc3ccccc32)CC1`, -1% (inactive). In the case of `CCc1nnc(NS(=O)(=O)c2ccc(NC(=O)c3cc4ccccc4oc3=O)cc2)s1`, the inhibition was 1.9% (inactive).

For `COc1cccc(-n2c(=O)c3sccc3n(CC(=O)NCC3CCCO3)c2=O)c1` (configuration not stated), the inhibition was -10.8% (inactive). The result for `COc1ccc(C(CC(=O)N2CCCCC2)c2c(OC)cc(OC)c3ccc(=O)oc23)cc1` (configuration not stated) reads -2.3% (inactive); that for `N/C(=N\N=C\c1ccc2c(c1)OCO2)SC1CC(=O)N(c2ccc(C(=O)O)cc2)C1=O` (configuration not stated), 70% (active); that for `O=C(NCCCN1CCCC1=O)c1cccs1`, 2.8% (inactive). For `COc1ccc(NC(=O)CC#N)cc1OC` the value was 0.1% (inactive); for `O=C(NC1CCCCCC1)C(=O)NC1CCCC1`, -2.9% (inactive). The result for `Cc1ccc(-c2csc(=S)[nH]2)cc1` reads -4% (inactive); that for `CC(NC(=O)CN1CCN(c2ccccc2F)CC1)c1ccccc1` (configuration not stated), -13% (inactive). `O=C(c1ccco1)N1CCN(C(=O)C2CC(=O)N(c3ccc(Cl)cc3)C2)CC1` (configuration not stated): the inhibition is -14.5% (inactive).

The record behind these values is PubChem BioAssay AID1779 (Sanford-Burnham Center for Chemical Genomics, 2009).
